Assay outcomes (PubChem BioAssay)
OPRM1-OPRD1 inv: mu-delta opioid heterodimer inverse agonism; P35372+P41143; cell-based MOR-DOR heterodimer luminescence; inhibition, % at 9.3 µM; 340,000 compounds, 0.21% hits; in the data active = inhibition above about 22%, passing the limit was not always enough;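 note: 0% = cells with DMSO and 100% = wells without cells with DMSO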
OPRM1-OPRD1 ag: OPRM1-OPRD1 heterodimerization agonism; 340,000 compounds, 0.3% hits; AID 504326; activation, % at 9.3 µM; P35372+P41143; cells, luminescence; in the data active = activation above about 18%;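 note: 0% = vehicle-treated cells and 100% = reference agonist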
HTR5A inv ctr: inverse agonist of human HTR5A in OPRM1-OPRD1 counter-screen | HTR5A cell line, luminescence, inverse agonism | inhibition, % at 9.3 µM | 340,000 compounds, 0.083% hits; in the data active = inhibition mostly above about 23%, no sharp cut-off; inactive = mostly below about 18%;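 note: 0% = cells with DMSO and 100% = no-cell wells with DMSO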
Target sequence (P47898 whole entry, looked up): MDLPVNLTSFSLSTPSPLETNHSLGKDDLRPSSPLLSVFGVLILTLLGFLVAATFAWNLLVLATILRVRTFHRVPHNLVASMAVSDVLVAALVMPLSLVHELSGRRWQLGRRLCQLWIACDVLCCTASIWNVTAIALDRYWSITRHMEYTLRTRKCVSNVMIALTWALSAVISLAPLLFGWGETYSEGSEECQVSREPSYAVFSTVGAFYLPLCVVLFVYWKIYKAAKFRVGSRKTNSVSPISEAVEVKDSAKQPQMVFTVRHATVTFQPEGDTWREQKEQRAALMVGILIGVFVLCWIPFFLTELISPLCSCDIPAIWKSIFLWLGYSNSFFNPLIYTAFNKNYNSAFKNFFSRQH
HTR2A ag: mouse HTR2A agonism via beta-arrestin recruitment; CHO-K1 mHTR2A beta-arrestin complementation, luminescence; percent of 30 µM serotonin response; activation, % at 7.6 µM; 360,000 compounds, 0.66% hits; AID 624169;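 active = activation above a run cutoff, the mean activation of all tested compounds plus 3 SD, cut at about 14% in these data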;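 note: 0% = plate median of compound wells and 100% = 30 µM serotonin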
HTR5A ag: HTR5A agonism, opioid heterodimer counter-screen | HTR5A agonist assay, luminescence, cell-based | activation, % at 9.3 µM | 340,000 compounds, 0.61% hits | AID 504692; in the data active = activation mostly above about 9.5%, no sharp cut-off; inactive = mostly below about 7.6%;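 note: 0% = cells with vehicle only and 100% = reference agonist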
sPLA2-III inh: Inhibits HGIII-sPLA2 liposome hydrolysis, primary screen. Q9NZ20. QFRET BODIPY PC-A2 liposome hydrolysis, fluorescence. inhibition, % at 12.2 µM. 370,000 compounds, 0.56% hits. AID 743126;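 active = inhibition above mean plus 3 SD of compounds lying within the high and low control bounds, cut at about 19% in these data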;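 note: 0% = median of test compound wells and 100% = no enzyme DMSO wells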
* marks the source's active call; other numbers are inactive results; / = no result shown. An excerpt weighted towards active compounds, which were near 2.2% of everything screened.

SMILES	OPRM1-OPRD1 inv	OPRM1-OPRD1 ag	HTR5A inv ctr	HTR2A ag	HTR5A ag	sPLA2-III inh
O=C(N/N=C/c1cccc2ccccc12)c1ccc(CN2CCOCC2)cc1	7	-2	-42	-5	12*	2
CCCN1CCS(=O)(=O)N(Cc2cn(Cc3ccc(F)cc3)nn2)C(C(=O)OC)C1 (stereo unspecified)	/	/	/	/	/	6
C=CCn1c(N)c(C(=O)OC(C)CC)c2nc3ccccc3nc21 (stereo unspecified)	12	-2	-33	0	0	2
Cc1sc2nc(COC(=O)CNC(=O)c3cc(F)ccc3F)[nH]c(=O)c2c1C	/	/	/	/	/	1
Cc1cccc(N(C)C(=O)COc2cc(=O)n(C)c3ccccc23)c1	4	-1	-31	1	11*	2
CCCCCCCCN1C(=O)[C@@H](CC(=O)NCc2ccc(OC)c(OC)c2)C[C@@]2(C(=O)OC)C1=C[C@H](C(C)C)O[C@@H]2C1CC1	/	/	/	/	/	-18
O=C(c1ccc2c(=O)n(Cc3ccc(Cl)cc3)c(=S)[nH]c2c1)N1CCCC1	-25	5	-39	7	-2	0
Cc1ccc(NC(=O)N2CCC(N(C)CCC(C)C)CC2)cc1F	/	/	/	/	/	-4
Cc1c(/C=N\NC(=O)c2csc3ccccc23)cnn1C	3	-1	-50	-3	11*	7
Cn1c(NC(=O)c2ccccc2)nc(Cc2ccccc2)c1Cc1ccccc1	/	/	/	/	/	0
CC(/C=N\NC(=O)CSc1nnc(-c2ccc(Br)cc2)n1-c1ccccc1)=C\c1ccco1	/	/	/	/	/	-5
Cc1cc(C)cc(C(=O)OCCN(C)C2CN(Cc3cn(Cc4ccccc4F)nn3)S(=O)(=O)C2)c1 (stereo unspecified)	/	/	/	/	/	-12
Cc1ccc(C)c(NC(=S)N2CCN(Cc3ccccc3)CC2)c1	-6	1	-16	10	5	3
FC(F)(F)c1cnc(NNC(=S)Nc2ccc(Cl)cc2)c(Cl)c1	49*	-10	49*	-10	-10	4
COc1ccccc1-n1c(SCC(=O)Nc2cc(C)on2)nc2c([nH]c3ccccc32)c1=O	16	-3	0	-6	-1	5
COC(=O)[C@]12C[C@H](CC(=O)NCCCCc3ccccc3)C(=O)N(CCC3=CCCCC3)C1=C[C@H](C1CCCC1)O[C@@H]2C	/	/	/	/	/	-10
CCCCOc1ccc(C(=O)NC2CCCCN(Cc3ccc(C)cc3)C2=O)cc1 (stereo unspecified)	/	/	/	/	/	-2
CCCCCCCCN1C(=O)[C@@H](CC(=O)NCc2cccs2)C[C@@]2(C(=O)OC)C1=C[C@H](COCc1ccccc1)O[C@@H]2C	/	/	/	/	/	-6
O=C(COC(=O)c1ccc2c(=O)n3c(nc2c1)CCC3)Nc1ccccc1F	1	0	-30	-1	11*	9
CS(=O)(=O)N1CCC(C(=O)NCC2COc3ccccc3O2)CC1 (stereo unspecified)	/	/	/	/	/	2
O=C(c1ccc(Cn2c(=O)[nH]c3ccccc3c2=O)cc1)N1CCN(c2ccccn2)CC1	2	0	-36	-5	12	-10
Fc1ccccc1NC(=S)N1CCN(Cc2ccc3c(c2)OCO3)CC1	8	-2	-5	5	12*	1
CC(C)CN1CCN(Cc2nc(C(C)C)cs2)CC1CCO (stereo unspecified)	1	0	-30	7	11*	3
CN1/C(=C\C(=O)COc2ccc3c(c2)OCO3)C(C)(C)c2ccccc21	-18	3	18	-5	14*	-1
O=C1CCc2cc(S(=O)(=O)N3CCN(c4cccc(C(F)(F)F)c4)CC3)ccc2N1	-126	25*	-28	-2	13*	/
COc1ccc(CCNC(=O)c2nonc2N)cc1	11	-2	-22	4	1	4
O=S1(=O)c2c(NCc3ccco3)cccc2Oc2ccccc2CN1Cc1cn(Cc2ccccc2C(F)(F)F)nn1	/	/	/	/	/	-7
CC(=O)Nc1ccc(S(=O)(=O)NC2(C(F)(F)F)NC(=O)N(C3CCCCC3)C2=O)cc1 (stereo unspecified)	-2	0	12	-2	10*	3
